KKLEB cytotox: cytotoxicity in KKLEB CF airway cells, primary screen, cytotoxicity control for CF NF-kB inhibitor project, cell-based, uHTS, fluorescence assay plates | KKLEB CF airway cells viability, ATPlite luminescence, overnight; hits give low values; cells stimulated with P. aeruginosa culture filtrate | activity change (cytotoxicity), % at 5 µM | actives 0.36% (n = 360,000) | AID 602141, 2011;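 active = corrected activity change at or below -50% at 5 µM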
TWEAK Fn14 block: inhibitors of TWEAK-Fn14 signaling, primary screen, luciferase reporter cells, uHTS | actives 2% (n = 360,000) | inhibition, % at 10 µM | TWEAK-stimulated Fn14 reporter cells, luciferase luminescence, 8 h; in the data active = inhibition above about 50%
TROY NFkB inh: inhibitors of TROY-driven NF-kB signaling, primary screen, Q293 LMP1-TROYcd cells, NF-kB luciferase, uHTS; Q293 LMP1-TROYcd NF-kB luciferase reporter, 4 h; AID 1347056, 2019; actives 0.98% (n = 360,000); inhibition, % at 10 µM;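 active = compounds whose plate-normalised and pattern-corrected inhibition of the luciferase reporter signal at the single screening dose is 50% or more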
CF NFkB block: inhibitors of PAF-induced NF-kB signaling, primary screen, cell-based, GFP fluorescence, uHTS. KKLEB NF-kB-GFP reporter, GFP fluorescence overnight. inhibition, % at 5 µM. actives 0.86% (n = 360,000). AID 588850, 2011;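 active = at least 50% inhibition at 5 µM, scaled per plate between neutral and stimulator controls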;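 note: PAF is a Pseudomonas aeruginosa culture filtrate used as stimulus; plate controls were PAF-stimulated DMSO wells for no effect and unstimulated DMSO wells for full effect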
HIF-2a inh: HIF-2a reporter inhibitors, primary screen, luminescence, 786-0 RCC cells | inhibition, % at 18.8 µM | actives 0.72% (n = 360,000) | 786-0 RCC cells HIF-2a reporter, luciferase luminescence, overnight | AID 624352, 2012;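 active = inhibition of the luminescence signal of 40% or more relative to plate controls, in a single-dose primary screen at 18.75 µM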
Peg3 prom inh: Peg3 promoter-driven luciferase inhibitors, primary screen, cell-based, HeLa, luciferase luminescence; actives 1.7% (n = 360,000); inhibition, % at 20 µM; HeLa PEG-Prom luciferase reporter, overnight;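 active = inhibition of at least 50% at 20 µM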
* hit, by the source's call; nt = no result shown; ! = repeats disagree. Most compounds without a hit are left out; they make up all but 4% or so of the library.

SMILES | KKLEB cytotox | TWEAK Fn14 block | TROY NFkB inh | CF NFkB block | HIF-2a inh | Peg3 prom inh
O=C(O)C/C(=C\c1ccc(N2CCOCC2)c([N+](=O)[O-])c1)c1nc2ccccc2s1 | 13.3 | 45.4 | 51.6* | 4.3 | -94.5 | -35.6
COc1ccc2[nH]c(=O)c(CN(Cc3cccnc3)C(=S)NCC3CCCO3)cc2c1 (configuration not stated) | 11.2 | 9.9 | -18.4 | -9.5 | 16.5 | 19.5
O=c1[nH]c(-c2ccccc2)cnc1-c1ccccc1 | -5.5 | 73.2* | -21.3 | 0.1 | -164.8 | -105.7
Cn1c(=O)c2sccc2n(Cc2cccc(Br)c2)c1=O | -17.0 | 13.4 | 2.7 | 15.2 | 10.3 | -234.9
CC(C)c1ccc(/C=C/C(=O)NC(=S)Nc2ccc(CN3CCOCC3)cc2)cc1 | -14.8 | 99.9* | 71.3* | 12.3 | -38.5 | -44.6
O=C(CCC(=O)OCC(=O)c1ccc(Cl)cc1Cl)Nc1cccc2cccnc12 | 2.1 | -9.0 | 0.5 | 2.2 | 18.9 | 10.0
CCCOc1ccc(/C=C2/C(=O)ON=C2C)cc1OCC | -8.3 | 4.0 | -18.1 | 2.5 | 35.8 | 50.4*
Cc1c(CCOC(=O)C2C3CC4CC(C3)CC2C4)sc[n+]1CC(=O)c1ccc(Br)cc1 (configuration not stated) | 1.7 | -43.0 | 6.9 | 10.1 | 31.9 | 100.7*
Cc1cccc(N(CC(=O)NC2CCCCC2)C(=O)Cn2nnc(-c3ccc(C)o3)n2)c1 | 10.3 | -12.9 | 21.0 | 13.8 | 8.7 | 17.1
NC(N)=Nc1nc(-c2ccccc2)c2ccccc2n1 | 12.6 | -14.1 | 3.1 | -99.3 | 27.1 | 56.8*
NC(=O)C1CC(=O)N(c2ccc(OCc3ccc(Cl)cc3)cc2)C1 (configuration not stated) | 10.3 | -10.9 | -55.7 | -9.6 | -251.8 | -225.6
O=C(NC1CCCC1)C1CCCN1C(=O)Nc1ccccc1Cl (configuration not stated) | 0.2 | -8.8 | 10.7 | 1.4 | 16.4 | 2.3
CCCCCc1cc(=O)oc2c(C(CCN(CC)CC)c3cc(OC)c(OC)c(OC)c3)c(OC)cc(OC)c12 (configuration not stated) | -10.6 | -14.5 | 5.0 | 12.1 | -7.2 | 104.5*
Cn1cc(/C=C/c2cc[n+](C)cc2)c2cc(Cl)ccc21 | -5.3 | -2.1 | 2.9 | -54.2 | 18.0 | 51.3*
Cc1cc(Cl)c(S(=O)(=O)Nc2ccon2)cc1OCC(=O)NC1CCCCC1 | -1.1 | 4.2 | 3.1 | -2.7 | 12.3 | 13.7
CCOC(=O)N1CCN(C(=O)CSCC(=O)Nc2nc(-c3ccc(-c4ccccc4)cc3)cs2)CC1 | 3.5 | 93.1* | 57.3* | -33.7 | -205.7 | -128.9
O=c1[nH]c(=S)n(-c2cccc(C(F)(F)F)c2)c(O)c1C=NCCN1CCNCC1 | 0.3 | 18.5 | -7.9 | 15.5 | 3.9 | 0.5
CN(C)c1ccc(C=Nc2ccccc2C(N)=O)cc1 | -41.4 | -2.3 | -49.1 | -3.3 | 6.3 | 63.2*
CCOc1ccc(NC(=O)CSc2nc3ccsc3c(=O)n2Cc2ccc(C(=O)O)cc2)cc1 | 11.5 | 18.4 | 0.4 | 5.4 | 5.7 | 1.1
CC(C)(C)NC(=O)c1cccc(NC(=O)c2ccc3c(c2)C(=O)N(C(C)(C)C)C3=O)c1 | -5.8 | -3.5 | 56.6* | 3.6 | -1.9 | -1.7
Cc1ccccc1C(=O)Nc1ccc(-c2nc3ccc(C(=O)c4ccccc4)cc3[nH]2)cc1 | -1.6 | 70.3* | nt | -10.8 | -12.8 | -21.2
O=C(c1cc(-c2ccccc2Cl)on1)N1CCCC1 | -16.4 | 70.2* | 36.2 | -17.1 | -46.3 | -131.7
CCn1c2ccccc2c2cc(NC(=O)c3coc(=O)c(Br)c3)ccc21 | -6.7 | 73.9* | -28.7 | -6.9 | 21.5 | 49.0
CC(=O)N1c2ccc(S(=O)(=O)N3CCC(C(=O)Nc4cccc(C)n4)CC3)cc2CC1C (configuration not stated) | 6.6 | 27.6 | 20.6 | -4.6 | 11.8 | 15.1
CC(/C=C1\SC(=S)N(c2ccc(C(=O)O)cc2)C1=O)=C\c1ccccc1 | 0.6 | 58.5* | 45.2 | -9.9 | 51.4* | 17.1
SMILES | KKLEB cytotox | TWEAK Fn14 block | TROY NFkB inh | CF NFkB block | HIF-2a inh | Peg3 prom inh
CCc1ccc(-c2csc(NC(=O)C3=NN(c4ccccc4)C(=O)CC3)n2)cc1 | -22.1 | 73.5* | 51.3* | 20.7 | -70.8 | -37.6
Cc1nn(Cc2ccc(Cl)cc2Cl)c(C)c1NC(=O)c1nn(C)cc1Cl | 3.4 | -0.7 | 1.4 | -16.3 | 10.1 | 17.3
Clc1ccc(-c2nnc(CSc3nnc(-c4cccs4)n3Cc3ccccc3)o2)cc1 | 4.4 | 63.6* | 47.8 | -1.4 | 17.7 | 46.0
O=C(CNC(=O)c1ccccc1F)NCCN1C(=O)S/C(=C\c2ccc3c(c2)OCO3)C1=O | -1.9 | -9.6 | -9.4 | -11.8 | 13.8 | -48.5
CCCc1ccc(C(O)c2ncc(-c3ccccc3F)[nH]2)cc1 (configuration not stated) | -5.0 | -19.9 | -52.4 | -38.0 | -223.4 | -205.3
CN(c1ccccc1)S(=O)(=O)c1cccc(NC(=O)COC(=O)C2CCCCC2)c1 | -8.4 | -2.3 | -2.9 | -5.1 | -5.6 | 7.3
Cn1c(SCC(=O)N2CCOCC2)nnc1-c1ccccc1 | -6.5 | 18.3 | 18.4 | 17.1 | -4.3 | -11.2
COc1ccc(C(C(=O)NCC2CCCO2)N(Cc2ccco2)C(=O)c2snc(C(N)=O)c2N)cc1OC (configuration not stated) | -12.2 | 51.7* | -13.4 | 23.5 | 13.6 | -0.6
O=C(O)CSc1cc(NS(=O)(=O)c2ccc(Cl)cc2)c2ccccc2c1O | -20.7 | 93.6* | 46.2 | 81.0* | 16.9 | 30.0
COc1ccccc1Cn1c(C)c(C(=O)NCc2ccc(C#N)cc2)sc1=O | -6.5 | -26.7 | 15.3 | -12.6 | -9.8 | 1.1
Cc1noc(C)c1COc1ccccc1C(=O)N1CCN(c2cccc(C(F)(F)F)c2)CC1 | -19.4 | 11.1 | -0.5 | 27.6 | 15.4 | 7.5
COc1ccc(-c2cc(C(=O)Nc3ccccc3O)c3ccccc3n2)cc1OC | -3.4 | 9.2 | -2.3 | -25.1 | -10.0 | -1.0
